# Screening results: PubChem, National Center for Advancing Translational Sciences (NCATS)
# This excerpt belongs to a sample that is enriched for hits.
# TDP1 cell noCPT: qHTS for Inhibitors of human tyrosyl-DNA phosphodiesterase 1 (TDP1): qHTS in cells in absence of CPT; DT40 Tdp1-/- hTDP1 cells, no CPT, ATP luminescence, 48 h; Potency, µM (titrated, usually from 46.2 µM), without a hit: at the highest dose activity change, negative = growth inhibition, hits mostly inhibitors; hit rate 15% among 420,000; AID 686978, 2013; also: potency is read from the fitted curve at half-maximal effect; nearly all actives have a fitted effect of over 55% in size
#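 Chicken DT40 Tdp1-/- cells stably complemented with human TDP1 were seeded at 400 cells/well with DMSO in place of 20 nM camptothecin. After compound pinning, cells grew at least 48 hr at 37 °C; viability read by CellTiter-Glo luminescence.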
# ALOX12 inh: inhibitors of human 12S-lipoxygenase ALOX12. P18054. purified 12hLO, xylenol orange hydroperoxide absorbance. Potency, µM (titrated, usually from 108 µM), inactives show at the highest dose activity change, negative = inhibition, most hits filed as inhibitors. hit rate 1.1% among 580,000; also: potency is read from the fitted curve at half-maximal effect
# Target sequence (P18054 whole entry, looked up): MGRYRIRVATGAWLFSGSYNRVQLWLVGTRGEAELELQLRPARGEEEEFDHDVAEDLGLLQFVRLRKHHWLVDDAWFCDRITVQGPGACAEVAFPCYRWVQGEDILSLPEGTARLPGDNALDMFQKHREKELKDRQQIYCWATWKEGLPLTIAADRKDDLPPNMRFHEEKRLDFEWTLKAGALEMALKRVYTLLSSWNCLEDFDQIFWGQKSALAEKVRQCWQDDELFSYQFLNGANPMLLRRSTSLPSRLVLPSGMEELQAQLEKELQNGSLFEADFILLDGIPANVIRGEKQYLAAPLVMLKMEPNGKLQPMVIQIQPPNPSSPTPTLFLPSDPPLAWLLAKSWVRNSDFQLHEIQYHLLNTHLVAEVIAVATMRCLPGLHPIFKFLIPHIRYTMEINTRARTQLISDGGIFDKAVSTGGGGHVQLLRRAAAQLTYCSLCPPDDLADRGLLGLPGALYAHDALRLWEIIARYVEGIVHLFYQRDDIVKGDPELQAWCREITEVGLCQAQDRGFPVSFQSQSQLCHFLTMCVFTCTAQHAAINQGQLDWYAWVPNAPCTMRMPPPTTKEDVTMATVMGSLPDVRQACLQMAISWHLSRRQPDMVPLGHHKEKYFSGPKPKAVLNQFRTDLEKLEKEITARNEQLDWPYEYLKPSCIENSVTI
#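 Hydroperoxide product was detected by ferrous iron/xylenol orange as the 573 to 405 nm absorbance ratio. Arachidonic acid at 40 uM (final) was turned over for 30 min at room temperature by 150 nM human 12hLO, pH 7.0 Hepes buffer, after 15 min compound preincubation.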
# IL1B secr inh: inflammasome signaling inhibition, IL-1 beta readout | THP-1 LPS/ATP IL-1B secretion, AlphaLISA, 16 h; stronger effect = lower value | AID 743279 | activity change, % at 57.5 µM | hit rate 4.7% among 360,000; in the data active = activity change below about -50%; inconclusive = mostly about -30% to -49%
#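 THP-1 cells pretreated 1 hr with compounds (up to 57.5 uM final), then stimulated with LPS (250 ng/mL final) plus ATP (1.25 mM final); secreted IL-1B measured by AlphaLISA after 16 hr, decreased signal indicating inhibition.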
# HT1080 IDH1KD tx: toxicity to HT-1080 IDH1 knockdown cells (counter line); HT-1080 IDH1 knockdown viability, ATP luminescence, 48 h; Potency, µM (highest dose often 46.1 µM), inactives show at the highest dose activity, negative = toxicity, most hits filed as cytotoxic; hit rate 2% among 360,000; AID 686971;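 also: potency is read from the fitted curve at half-maximal effect; 0% = DMSO wells and -100% = cell-free medium wells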
#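 IDH1KD HT-1080 cells, 750/well, RPMI + 5% FBS; compound pinned after 2 h settling; 48 h, 37 °C; CellTiter-Glo luminescence; % activity normalised to DMSO and no-cell wells; curves fitted, classed by r2 and efficacy.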
# HT1080-NT tox: kills 2HG-producing HT-1080-NT fibrosarcoma cells; HT-1080-NT fibrosarcoma viability, CellTiter-Glo ATP luminescence, 48 h; Potency, µM (highest dose often 46.1 µM), for inactives: at the highest dose activity, negative = less viability, most hits filed as cytotoxic; hit rate 1.6% among 360,000;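 also: NT is the 2HG producing partner of a matched IDH1 knockdown line; potency is read from the fitted curve at half-maximal effect; 0% = DMSO-treated cells and -100% = media-only wells without cells; nearly all actives have a fitted effect of over 55% in size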
#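 Fibrosarcoma NT cells, 750 per well in 5% FBS RPMI, were exposed to compound for 48 hours. Viability: CellTiter-Glo luminescence.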
# TDP1 cell CPT: growth inhibition of DT40 Tdp1-/-;hTDP1 cells with camptothecin (screen for TDP1 inhibitors). chicken DT40 Tdp1-/-;hTDP1 cells + 20 nM CPT, ATP luminescence, 48 h. Potency, µM (top dose mostly 46.2 µM), for inactives: top-dose activity change, negative = growth inhibition, most hits filed as inhibitors. hit rate 12% among 420,000; also: potency is read from the fitted curve at half-maximal effect; nearly all actives have a fitted effect of over 55% in size
#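 Cell growth measured by CellTiter-Glo luminescence after a minimum 48 h, 37 C compound exposure with 20 nM CPT in Tdp1-knockout DT40 cells stably expressing hTDP1, seeded 400/well; qHTS titration format.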
# Starred values were filed as active, the others as inactive; i = inactive; ? = inconclusive; . = not tested or not shown; [ ] = another dose, or the depositor's remark. Unless noted, calls follow the shape of the dose curve; as a rule, active = well fitted curve in the direction sought with a large enough effect; inconclusive = small, poorly fitted or top-dose-only effect, or another doubt; inactive = no such curve, though single readings can be large; an effect the other way counts as inactive or inconclusive. Unless noted, % is scaled to controls: 0 for no effect and ±100 for the full control effect.
SMILES,TDP1 cell noCPT,ALOX12 inh,IL1B secr inh,HT1080 IDH1KD tx,HT1080-NT tox,TDP1 cell CPT
CCn1c(NCc2c[nH]c3ccccc23)nc2ccccc21,?,?,?,-29%,?,?
C=CC[N+]1(CC#Cc2ccccc2)CCCC1,?,11%,36,-1%,5%,?
CCOc1cc(CNC(=O)c2ccc(NC(=O)c3nsc4ccccc34)cc2)ccc1OC,?,-18%,.,.,.,?
COCCn1c(C)cc(-c2csc(NCc3ccccc3OC)n2)c1C,.,62%,.,.,.,.
COc1cc(OC)c(NC(=S)Nc2cccc(C)c2)cc1Cl,9.2µM*,?,-12,-1%,-4%,-27%
Oc1cccc(C(Nc2ccccn2)c2ccc3cccnc3c2O)c1Cl (stereo unspecified),3.3µM*,?,.,.,.,0.65µM*
CCOc1ccc(C2Nc3ccccc3C(=O)N2C2CC2)cc1OC (stereo unspecified),.,31%,.,.,.,.
Cn1ccnc1SCC(=O)N1CCc2ccccc21,16%,i,-3,15%,0%,2%
O=C(CCc1conc1-c1ccc(F)cc1)NCC1CCCO1 (stereo unspecified),.,5%,.,.,.,.
Cc1nc2ccccc2c(=O)n1NC(=O)c1c(O)c2c(n(CC(C)C)c1=O)CCCC2,21µM*,-19%,-2,?,20µM*,?
Cc1ccc(Nc2c(-c3ccc(N4CCOCC4)cc3)nc3c(C)cccn23)cc1,15µM*,2%,.,.,.,16µM*
COc1ccc(-c2[nH]ncc2CN2CCN(Cc3cccs3)CC2)c(F)c1,?,6%,26,0%,-5%,-10%
CCOC(=O)c1c(C)nc2sc3c(=O)n(-c4ccc(C(C)=O)cc4)cnc3c2c1-c1ccc(OC)cc1,16µM*,380%,37,16%,12%,-113%
CCOC(=O)C1CCN(C(=O)CC(C)S(=O)(=O)c2ccc3c(c2)NC(=O)CO3)CC1 (stereo unspecified),12%,4%,20,-4%,-2%,-4%
COc1ccccc1NC(=O)CN1C(=O)C(C)(C)c2ccccc21,-27%,-9%,.,.,.,-13%
CCOC(=O)C1=CCN(S(=O)(=O)c2cccc(Cl)c2)C1c1cccc(F)c1 (stereo unspecified),21µM*,-1%,?,-9%,-14%,21µM*
COc1cncc([C@@H](NS(=O)(=O)c2cnn(C)c2)C2CC(O)C2)c1 (stereo partly specified),.,64%,.,.,.,.
O=C(Cn1cc(C(=O)c2ccco2)c2ccccc21)Nc1ccccc1,12µM*,-11%,-11,-27%,-9%,10µM*
CCN(CC)C(=O)CC(c1ccc2c(c1)OCO2)c1c(O)cc(OC)cc1OC (stereo unspecified),-29%,?,3,10%,12%,?
CCC1CCc2sc(C(=O)NCc3ccccn3)cc2C1 (stereo unspecified),10µM*,9%,-11,?,-25%,15µM*
Cc1ccc(Cl)cc1N1CCN(CC(=O)NC2CC2)CC1,.,7%,.,.,.,.
CN(C)C[C@@H]1CN(c2ncccn2)C[C@H]1NC(=O)c1cccc(C#N)c1,.,34%,.,.,.,.
CC(C)Oc1ccc(CNC(=O)c2ccc(Cn3c(=O)c4cccn4c4cccnc43)cc2)cc1,0.46µM*,-9%,.,.,.,?
Cc1cccc(-n2cc(CNCCc3nc(C)cc(C)n3)c(-c3cccc(F)c3)n2)c1,4.6µM*,?,?,?,?,12µM*
COC(=O)CCC(=O)OC1(C)C(=O)C2=CN(CCCOC(C)C)C(c3ccc(OC)cc3)=CC2=C(Br)C1=O (stereo unspecified),16µM*,.,-1,-11%,-3%,18µM*
COc1ccccc1OCCCCn1c(C2CC(=O)N(c3ccccc3Cl)C2)nc2ccccc21 (stereo unspecified),-26%,-18%,.,.,.,?
COc1ccc(NC(=O)CSc2nc3c(=O)[nH]cnc3n2-c2ccc(C)cc2)cc1OC,.,23%,.,.,.,.
Cc1cc(C)c(S(=O)(=O)Nc2nnc(C)s2)c(C)c1,18µM*,-11%,12,-1%,-1%,15µM*
